According to the supplement of paper PMC10849652:
Of roughly 7,900 targets only a part is listed; those with a hit were picked by preference. About 0.6% of all pairs of compound and target were hits.

Compound: C1CN(CCC1(CC2=CC=C(C=C2)Cl)N)C3=NC=NC4=C3C=CN4
Experiment: log2 fold change, soluble protein after heating vs DMSO (PISA); higher = thermal stabilisation; K562 cells, 10 uM, 30 min; active = over 0.2 and 3.5 SD of the protein, either way, in both replicates (recomputed)
In short: (§1)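 K562 cells at 2×10^6 cells/mL were treated for 30 min with 10 μM compound, and aliquots were heated for 3 min over 48°C-58°C before pooling. Extraction used PBS with 0.5% NP-40 at 4°C, and soluble protein was the supernatant after 21,000xg for 90 min, measured by TMTpro 16plex LC-MS/MS with channel sums equalised. Thermal stability values, relative to control samples and from duplicates, are log2 fold changes.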

Sequence of UniProt Q14689 (Q14689 whole entry, looked up): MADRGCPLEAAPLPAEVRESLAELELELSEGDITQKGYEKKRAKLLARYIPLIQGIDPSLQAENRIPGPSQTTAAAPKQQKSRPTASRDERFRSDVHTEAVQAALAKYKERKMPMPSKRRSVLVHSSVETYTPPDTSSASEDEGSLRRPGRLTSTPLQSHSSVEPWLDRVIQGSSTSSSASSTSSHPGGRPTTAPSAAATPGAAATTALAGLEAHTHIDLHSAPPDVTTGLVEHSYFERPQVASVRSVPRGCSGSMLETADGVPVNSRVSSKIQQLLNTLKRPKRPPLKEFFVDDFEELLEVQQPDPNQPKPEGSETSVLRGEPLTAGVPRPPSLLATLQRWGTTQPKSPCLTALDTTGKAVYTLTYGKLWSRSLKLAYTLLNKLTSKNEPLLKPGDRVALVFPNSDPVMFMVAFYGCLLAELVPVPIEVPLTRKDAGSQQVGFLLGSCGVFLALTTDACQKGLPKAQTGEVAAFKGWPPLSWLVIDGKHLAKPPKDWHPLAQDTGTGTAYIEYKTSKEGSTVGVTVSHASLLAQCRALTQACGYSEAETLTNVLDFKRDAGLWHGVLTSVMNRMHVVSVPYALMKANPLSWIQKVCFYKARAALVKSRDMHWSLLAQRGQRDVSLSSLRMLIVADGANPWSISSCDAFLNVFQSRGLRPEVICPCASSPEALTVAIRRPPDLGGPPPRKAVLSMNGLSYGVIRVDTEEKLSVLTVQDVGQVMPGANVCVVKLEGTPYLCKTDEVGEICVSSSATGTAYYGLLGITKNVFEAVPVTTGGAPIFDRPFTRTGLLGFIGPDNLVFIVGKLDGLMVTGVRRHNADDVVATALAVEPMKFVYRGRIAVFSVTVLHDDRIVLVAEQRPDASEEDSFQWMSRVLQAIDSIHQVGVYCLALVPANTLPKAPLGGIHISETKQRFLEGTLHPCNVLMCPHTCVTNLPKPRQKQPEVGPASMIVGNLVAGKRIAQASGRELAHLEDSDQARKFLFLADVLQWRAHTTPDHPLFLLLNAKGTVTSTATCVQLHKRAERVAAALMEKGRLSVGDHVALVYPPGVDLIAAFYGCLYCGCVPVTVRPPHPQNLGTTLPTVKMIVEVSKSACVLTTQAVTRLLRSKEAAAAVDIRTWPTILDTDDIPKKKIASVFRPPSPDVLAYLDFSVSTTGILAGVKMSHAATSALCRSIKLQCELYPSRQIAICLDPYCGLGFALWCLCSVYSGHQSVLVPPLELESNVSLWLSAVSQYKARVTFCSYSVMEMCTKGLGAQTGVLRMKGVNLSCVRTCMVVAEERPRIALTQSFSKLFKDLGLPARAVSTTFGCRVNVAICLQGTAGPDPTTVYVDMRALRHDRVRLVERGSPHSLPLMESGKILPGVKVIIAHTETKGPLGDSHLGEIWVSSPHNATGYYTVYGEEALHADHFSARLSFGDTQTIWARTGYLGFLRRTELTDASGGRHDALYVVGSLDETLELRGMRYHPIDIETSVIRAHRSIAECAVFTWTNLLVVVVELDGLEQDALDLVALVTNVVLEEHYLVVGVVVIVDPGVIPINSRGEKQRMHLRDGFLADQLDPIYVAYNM
Sequence of UniProt Q16254 (Q16254 whole entry, looked up): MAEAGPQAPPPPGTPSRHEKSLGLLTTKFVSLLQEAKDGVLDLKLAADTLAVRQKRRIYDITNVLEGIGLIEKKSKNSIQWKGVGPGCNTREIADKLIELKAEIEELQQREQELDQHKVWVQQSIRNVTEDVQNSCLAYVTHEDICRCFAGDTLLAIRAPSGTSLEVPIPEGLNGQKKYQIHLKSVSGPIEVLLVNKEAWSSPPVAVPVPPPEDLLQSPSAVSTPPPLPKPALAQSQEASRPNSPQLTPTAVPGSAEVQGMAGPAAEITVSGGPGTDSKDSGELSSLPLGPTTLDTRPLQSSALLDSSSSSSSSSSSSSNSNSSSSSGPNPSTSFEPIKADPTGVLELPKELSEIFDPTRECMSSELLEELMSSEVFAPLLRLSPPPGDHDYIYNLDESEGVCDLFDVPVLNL
Sequence of UniProt P35222 (P35222 whole entry, looked up): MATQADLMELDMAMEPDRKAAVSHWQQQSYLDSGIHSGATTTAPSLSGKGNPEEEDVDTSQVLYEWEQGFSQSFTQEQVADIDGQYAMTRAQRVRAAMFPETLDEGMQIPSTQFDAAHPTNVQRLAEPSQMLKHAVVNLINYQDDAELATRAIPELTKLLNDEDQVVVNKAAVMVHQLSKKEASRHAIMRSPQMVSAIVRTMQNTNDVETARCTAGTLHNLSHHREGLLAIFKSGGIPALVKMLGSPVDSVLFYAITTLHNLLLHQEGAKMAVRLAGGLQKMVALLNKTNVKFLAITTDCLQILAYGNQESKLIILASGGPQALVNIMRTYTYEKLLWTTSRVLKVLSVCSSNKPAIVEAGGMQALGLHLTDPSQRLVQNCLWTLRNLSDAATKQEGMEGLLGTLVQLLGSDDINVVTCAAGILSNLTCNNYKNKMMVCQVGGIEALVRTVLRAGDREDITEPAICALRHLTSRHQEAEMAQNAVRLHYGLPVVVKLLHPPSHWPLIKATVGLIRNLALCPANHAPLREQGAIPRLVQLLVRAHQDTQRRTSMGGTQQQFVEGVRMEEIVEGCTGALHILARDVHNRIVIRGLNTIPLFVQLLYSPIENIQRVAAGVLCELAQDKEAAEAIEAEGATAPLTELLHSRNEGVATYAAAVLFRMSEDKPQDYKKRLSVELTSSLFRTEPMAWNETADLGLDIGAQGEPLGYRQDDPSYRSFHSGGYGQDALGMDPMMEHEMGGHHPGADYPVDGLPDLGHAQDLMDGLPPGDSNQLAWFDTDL
Sequence of UniProt Q9NVR5 (Q9NVR5 whole entry, looked up): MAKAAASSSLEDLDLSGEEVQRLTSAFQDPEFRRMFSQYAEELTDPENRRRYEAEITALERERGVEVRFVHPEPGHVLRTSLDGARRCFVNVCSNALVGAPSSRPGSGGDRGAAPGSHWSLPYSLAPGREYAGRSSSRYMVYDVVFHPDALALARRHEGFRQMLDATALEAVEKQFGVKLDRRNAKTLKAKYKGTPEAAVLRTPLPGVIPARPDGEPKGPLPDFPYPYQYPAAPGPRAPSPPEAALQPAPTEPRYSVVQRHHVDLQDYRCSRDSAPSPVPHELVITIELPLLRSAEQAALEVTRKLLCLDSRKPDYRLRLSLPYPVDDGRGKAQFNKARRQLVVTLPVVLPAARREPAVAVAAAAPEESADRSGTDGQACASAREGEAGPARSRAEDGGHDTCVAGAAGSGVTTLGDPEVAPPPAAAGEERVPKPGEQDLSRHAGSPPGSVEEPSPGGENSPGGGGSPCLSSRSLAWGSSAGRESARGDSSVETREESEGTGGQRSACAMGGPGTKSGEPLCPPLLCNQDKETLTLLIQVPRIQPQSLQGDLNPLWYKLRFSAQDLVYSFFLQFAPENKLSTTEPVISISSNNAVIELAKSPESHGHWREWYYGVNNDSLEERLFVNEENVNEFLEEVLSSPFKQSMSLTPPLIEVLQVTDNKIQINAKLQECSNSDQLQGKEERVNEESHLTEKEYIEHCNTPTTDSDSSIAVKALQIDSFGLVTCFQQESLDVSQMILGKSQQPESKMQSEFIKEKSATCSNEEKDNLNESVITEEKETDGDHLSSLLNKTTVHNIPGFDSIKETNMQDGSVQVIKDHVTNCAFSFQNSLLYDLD
Sequence of UniProt Q9BV94 (Q9BV94 whole entry, looked up): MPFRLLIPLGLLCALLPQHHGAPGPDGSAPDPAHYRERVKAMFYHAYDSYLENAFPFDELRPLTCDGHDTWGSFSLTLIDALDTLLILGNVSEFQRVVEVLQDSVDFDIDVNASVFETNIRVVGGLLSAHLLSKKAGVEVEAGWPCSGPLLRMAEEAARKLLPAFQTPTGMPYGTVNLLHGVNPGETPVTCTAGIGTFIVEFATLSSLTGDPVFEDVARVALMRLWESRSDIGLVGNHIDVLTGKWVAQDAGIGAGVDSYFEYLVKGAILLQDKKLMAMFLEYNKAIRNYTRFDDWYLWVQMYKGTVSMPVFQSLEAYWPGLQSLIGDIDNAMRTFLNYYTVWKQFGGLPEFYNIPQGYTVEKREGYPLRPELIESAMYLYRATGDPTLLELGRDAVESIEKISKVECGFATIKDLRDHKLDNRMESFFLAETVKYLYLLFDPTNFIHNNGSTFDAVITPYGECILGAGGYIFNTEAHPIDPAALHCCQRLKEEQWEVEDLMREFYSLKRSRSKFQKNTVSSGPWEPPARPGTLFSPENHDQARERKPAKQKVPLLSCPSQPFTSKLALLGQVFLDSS
Sequence of UniProt P50570 (P50570 whole entry, looked up): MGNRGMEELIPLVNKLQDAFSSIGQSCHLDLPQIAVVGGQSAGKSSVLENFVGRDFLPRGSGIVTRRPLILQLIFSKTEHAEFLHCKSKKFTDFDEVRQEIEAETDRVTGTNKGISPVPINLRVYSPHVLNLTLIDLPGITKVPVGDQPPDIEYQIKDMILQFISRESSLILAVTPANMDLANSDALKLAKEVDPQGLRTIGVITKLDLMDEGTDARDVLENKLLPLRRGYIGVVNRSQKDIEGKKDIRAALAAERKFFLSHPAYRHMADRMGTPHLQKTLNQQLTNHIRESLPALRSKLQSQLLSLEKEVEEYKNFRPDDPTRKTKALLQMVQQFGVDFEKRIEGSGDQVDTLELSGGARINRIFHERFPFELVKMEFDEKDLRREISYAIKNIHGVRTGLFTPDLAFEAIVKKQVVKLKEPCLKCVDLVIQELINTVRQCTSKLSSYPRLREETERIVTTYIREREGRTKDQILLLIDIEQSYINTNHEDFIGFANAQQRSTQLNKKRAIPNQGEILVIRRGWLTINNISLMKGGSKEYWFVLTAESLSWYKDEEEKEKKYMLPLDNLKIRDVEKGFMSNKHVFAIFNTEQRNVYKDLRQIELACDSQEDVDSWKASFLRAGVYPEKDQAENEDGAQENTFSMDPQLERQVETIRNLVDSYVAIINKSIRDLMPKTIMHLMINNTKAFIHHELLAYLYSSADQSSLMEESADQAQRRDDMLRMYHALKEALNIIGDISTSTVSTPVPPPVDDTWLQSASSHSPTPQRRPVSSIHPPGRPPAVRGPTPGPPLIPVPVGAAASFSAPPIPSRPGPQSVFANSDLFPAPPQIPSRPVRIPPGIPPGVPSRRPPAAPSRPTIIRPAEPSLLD

log2 fold change, inactive:
CTU1 (UniProt Q7Z7A3) 0.008
DNAJC1 (UniProt Q96KC8) 0.027
EIF4E isoform 2 (UniProt P06730) 0.146
DIP2A (UniProt Q14689) 0.053
DBN1 isoform 3 (UniProt Q16643) 0.041
EXOC6 (UniProt Q8TAG9) -0.042
EXTL2 (UniProt Q9UBQ6) -0.119
DDOST (UniProt P39656) -0.003
DDX39A (UniProt O00148) -0.019
ERCC6 (UniProt Q03468) 0.106
DYRK1A isoform 2 (UniProt Q13627) -0.067
DBR1 (UniProt Q9UK59) 0.044
EEF1G isoform 2 (UniProt P26641) -0.031
DHFR (UniProt P00374) -0.015
EFL1 (UniProt Q7Z2Z2) 0.013
FAM114A2 (UniProt Q9NRY5) -0.021
DNAAF2 (UniProt Q9NVR5) -0.025
EXOC8 (UniProt Q8IYI6) -0.054
DUS3L (UniProt Q96G46) 0.078
DHPS (UniProt P49366) 0.021
EDEM2 (UniProt Q9BV94) 0.05
DHX16 (UniProt O60231) 0.024
ERCC2 (UniProt P18074) 0.036
DHCR24 (UniProt Q15392) -0.074
DNM2 (UniProt P50570) -0.003
EHBP1L1 (UniProt Q8N3D4) -0.116
FAM118B (UniProt Q9BPY3) -0.023
EBNA1BP2 (UniProt Q99848) -0.414
CUTA isoform 2 (UniProt O60888) -0.105
EXOC1 (UniProt Q9NV70) -0.073
DFFB (UniProt O76075) -0.039
ELOVL1 (UniProt Q9BW60) 0.014
FAM3A (UniProt P98173) 0.059
DTWD2 (UniProt Q8NBA8) -0.02
DDB1 (UniProt Q16531) 0.04
E2F4 (UniProt Q16254) -0.022
DPH5 isoform 5 (UniProt Q9H2P9) 0.052
CTNNB1 (UniProt P35222) -0.032
FAM50A (UniProt Q14320) -0.065

Compound: C1COCCN1CCN2C3=CC=CC=C3N=C2NC(=O)C4=CC(=CC=C4)[N+](=O)[O-] [IRAK-1-4 Inhibitor I]
Experiment: as above
In short: as §1

log2 fold change, inactive:
CTU1 (UniProt Q7Z7A3) 0.026
DNAJC1 (UniProt Q96KC8) 0.017
EIF4E isoform 2 (UniProt P06730) 0.066
DIP2A (UniProt Q14689) -0.036
DBN1 isoform 3 (UniProt Q16643) -0.06
EXOC6 (UniProt Q8TAG9) -0.046
EXTL2 (UniProt Q9UBQ6) -0.018
DDOST (UniProt P39656) -0.038
DDX39A (UniProt O00148) -0.034
ERCC6 (UniProt Q03468) 0.05
DYRK1A isoform 2 (UniProt Q13627) -0.001
DBR1 (UniProt Q9UK59) -0.04
EEF1G isoform 2 (UniProt P26641) -0.02
DHFR (UniProt P00374) -0.065
EFL1 (UniProt Q7Z2Z2) 0.016
FAM114A2 (UniProt Q9NRY5) 0.038
DNAAF2 (UniProt Q9NVR5) -0.02
EXOC8 (UniProt Q8IYI6) -0.094
DUS3L (UniProt Q96G46) 0
DHPS (UniProt P49366) 0.011
EDEM2 (UniProt Q9BV94) 0.181
DHX16 (UniProt O60231) -0.006
ERCC2 (UniProt P18074) -0.01
DHCR24 (UniProt Q15392) -0.036
DNM2 (UniProt P50570) 0.022
EHBP1L1 (UniProt Q8N3D4) -0.044
FAM118B (UniProt Q9BPY3) 0.039
EBNA1BP2 (UniProt Q99848) -0.143
CUTA isoform 2 (UniProt O60888) 0.074
EXOC1 (UniProt Q9NV70) -0.085
DFFB (UniProt O76075) -0.002
ELOVL1 (UniProt Q9BW60) 0.079
FAM3A (UniProt P98173) -0.028
DTWD2 (UniProt Q8NBA8) 0.094
DDB1 (UniProt Q16531) 0.038
E2F4 (UniProt Q16254) -0.025
DPH5 isoform 5 (UniProt Q9H2P9) 0.036
CTNNB1 (UniProt P35222) -0.028
FAM50A (UniProt Q14320) -0.014
